Experimental data: PubChem BioAssay (NCI)
Compounds without any hit were thinned out: in the full panel of roughly 83,000, 20% have a hit.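 Method: cells in 96-well plates; compound added at one concentration; 48 h incubation; percent growth measured; values under 10 scored active.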 Calls of active or inactive are those of the source.

What was measured:
Experiment in all cases: NCI-60 one-dose screen, 48 h (100 = growth as untreated, 0 = no growth, -100 = all killed)
Settings in all cases: 10 µM unless noted
SR leukemia = test system: SR leukemia
OVCAR-8 ovarian = test system: OVCAR-8 ovarian
OVCAR-5 ovarian = test system: OVCAR-5 ovarian
OVCAR-4 ovarian = test system: OVCAR-4 ovarian
SK-OV-3 ovarian = test system: SK-OV-3 ovarian
IGROV1 ovarian = test system: IGROV1 ovarian
OVCAR-3 ovarian = test system: OVCAR-3 ovarian
HS 578T breast = test system: HS 578T breast
NCI/ADR-RES ovarian = test system: NCI/ADR-RES ovarian
T-47D breast = test system: T-47D breast
BT-549 breast = test system: BT-549 breast
MDA-MB-435 melanoma = test system: MDA-MB-435 melanoma
SW-620 colon = test system: SW-620 colon
MCF7 breast = test system: MCF7 breast
HCT-116 colon = test system: HCT-116 colon
HCC-2998 colon = test system: HCC-2998 colon
KM12 colon = test system: KM12 colon
RPMI-8226 leukemia = test system: RPMI-8226 leukemia

Measured: growth

CCN1Cc2nc3sc(C)c(C)c3c(=O)n2C=C1C
inactive: OVCAR-8 ovarian 38.1% | OVCAR-5 ovarian 85.9% | OVCAR-4 ovarian 42.3% | SK-OV-3 ovarian 115% | IGROV1 ovarian 30.1% | OVCAR-3 ovarian 46% | HS 578T breast 43.2% | NCI/ADR-RES ovarian 30.9% | T-47D breast 37.1% | MDA-MB-435 melanoma 48.1% | SW-620 colon 15.6% | HCC-2998 colon 81.2% | KM12 colon 14.5%
active: SR leukemia -9.23% | BT-549 breast -5.48% | MCF7 breast -41.8% | HCT-116 colon -24.9%

CCOC(=O)[C@@H]1CCCN(S(=O)(=O)c2ccc(S(=O)(=O)N(CC)CC)c(F)c2)C1
inactive: SR leukemia 60.1% | RPMI-8226 leukemia 61% | OVCAR-5 ovarian 95.5% | OVCAR-4 ovarian 75.5% | SK-OV-3 ovarian 82.4% | IGROV1 ovarian 93.5% | OVCAR-3 ovarian 88% | HS 578T breast 93.5% | NCI/ADR-RES ovarian 47.2% | T-47D breast 53.3% | BT-549 breast 58.5% | MDA-MB-435 melanoma 75.6% | SW-620 colon 86.6% | MCF7 breast 61.8% | HCT-116 colon 42% | HCC-2998 colon 92.5% | KM12 colon 81.9%

CCCCOc1ccc(/C=N/Nc2cc(C)nc3ccc(Br)cc23)cc1
active: SR leukemia -9.77% | RPMI-8226 leukemia -15.9% | OVCAR-3 ovarian -53% | MDA-MB-435 melanoma -4.43% | SW-620 colon -70.5% | MCF7 breast -52.1% | HCT-116 colon -69.6% | HCC-2998 colon -53.9% | KM12 colon -4.11%
inactive: OVCAR-4 ovarian 44% | SK-OV-3 ovarian 91.5% | IGROV1 ovarian 10% | HS 578T breast 86.8% | NCI/ADR-RES ovarian 83.8% | T-47D breast 82.5% | BT-549 breast 99%

CC(=O)Nc1ccc(-c2ccc3c(c2)NC(=O)/C3=C\c2ccc[nH]2)cc1
inactive: SR leukemia 36.5% | RPMI-8226 leukemia 94.4% | OVCAR-5 ovarian 73% | OVCAR-4 ovarian 102% | SK-OV-3 ovarian 121% | IGROV1 ovarian 96.6% | OVCAR-3 ovarian 104% | HS 578T breast 110% | NCI/ADR-RES ovarian 96.7% | T-47D breast 37.5% | BT-549 breast 83.5% | MDA-MB-435 melanoma 90.6% | SW-620 colon 96.4% | HCT-116 colon 104% | HCC-2998 colon 104% | KM12 colon 45.4%
active: MCF7 breast 9.83%

O=C(Nc1ccc(-c2ccc3c(c2)NC(=O)/C3=C\c2ccc[nH]2)cc1)NC1CC1
inactive: SR leukemia 34.8% | RPMI-8226 leukemia 87% | OVCAR-4 ovarian 98.3% | SK-OV-3 ovarian 118% | IGROV1 ovarian 96.6% | OVCAR-3 ovarian 107% | HS 578T breast 97.1% | NCI/ADR-RES ovarian 105% | T-47D breast 32.1% | BT-549 breast 103% | MDA-MB-435 melanoma 98.6% | SW-620 colon 103% | MCF7 breast 15.8% | HCT-116 colon 96.6% | HCC-2998 colon 107% | KM12 colon 19.1%

O=C(O)c1ccc2c(c1)C(=O)N(Cc1ccccc1)C2=O
inactive: SR leukemia 101% | RPMI-8226 leukemia 95.5% | OVCAR-5 ovarian 105% | OVCAR-4 ovarian 114% | SK-OV-3 ovarian 106% | IGROV1 ovarian 106% | OVCAR-3 ovarian 103% | HS 578T breast 99.7% | NCI/ADR-RES ovarian 98% | T-47D breast 95.8% | BT-549 breast 98.6% | MDA-MB-435 melanoma 106% | SW-620 colon 98.6% | MCF7 breast 95.3% | HCT-116 colon 96.8% | HCC-2998 colon 99.2% | KM12 colon 104%

CCOc1cccc(-c2nc(N)nc(Nc3ccccc3SSc3ccccc3Nc3nc(N)nc(-c4cccc(OCC)c4)n3)n2)c1
active: SR leukemia 7.62%
inactive: RPMI-8226 leukemia 56.4% | OVCAR-5 ovarian 99.7% | OVCAR-4 ovarian 71.7% | SK-OV-3 ovarian 125% | IGROV1 ovarian 62.6% | OVCAR-3 ovarian 80.2% | HS 578T breast 69.2% | NCI/ADR-RES ovarian 19% | T-47D breast 44.5% | BT-549 breast 78.7% | MDA-MB-435 melanoma 88.8% | SW-620 colon 76.4% | MCF7 breast 70.1% | HCT-116 colon 57.2% | HCC-2998 colon 97.8% | KM12 colon 40.6%

COc1cc(/C=N/NC(=O)c2cnn3c2NC(c2ccccc2)C3)ccc1Oc1ccccc1 (configuration not stated)
active: OVCAR-3 ovarian -23.4% | BT-549 breast 6.76% | MDA-MB-435 melanoma -22.9% | MCF7 breast 9.6% | HCT-116 colon 1.82%
inactive: SR leukemia 18% | RPMI-8226 leukemia 56.1% | OVCAR-5 ovarian 59.6% | OVCAR-4 ovarian 31.7% | SK-OV-3 ovarian 27.6% | IGROV1 ovarian 33.8% | HS 578T breast 37.8% | T-47D breast 28.6% | SW-620 colon 24.9% | HCC-2998 colon 57.3% | KM12 colon 16.6%

COC(=O)N[C@H]1CCc2c(Cl)c(OC)c(OC)c(OC)c2-c2ccc(SC)c(=O)cc21
inactive: OVCAR-5 ovarian 38.5% | OVCAR-4 ovarian 39.5% | SK-OV-3 ovarian 40.3% | T-47D breast 40.4% | SW-620 colon 16.1% | MCF7 breast 10.8% | HCC-2998 colon 21.5%
active: SR leukemia 2.15% | RPMI-8226 leukemia -5.28% | IGROV1 ovarian 9.16% | OVCAR-3 ovarian -46.2% | HS 578T breast 9.58% | NCI/ADR-RES ovarian 7.43% | BT-549 breast -4.69% | MDA-MB-435 melanoma -49.9% | HCT-116 colon 0.452% | KM12 colon 1.72%

CN(C)CCC(=O)c1ccc([N+](=O)[O-])cc1
inactive: SR leukemia 97.8% | RPMI-8226 leukemia 89% | OVCAR-5 ovarian 102% | OVCAR-4 ovarian 100% | SK-OV-3 ovarian 99.5% | IGROV1 ovarian 109% | OVCAR-3 ovarian 110% | HS 578T breast 107% | NCI/ADR-RES ovarian 107% | T-47D breast 89.4% | MDA-MB-435 melanoma 104% | SW-620 colon 106% | MCF7 breast 89.4% | HCT-116 colon 103% | HCC-2998 colon 106% | KM12 colon 113%

CC(Oc1ccc(C(=O)O)cc1C(F)(F)F)c1ccc(Oc2ccccc2)cn1 (configuration not stated)
inactive: SR leukemia 71.7% | RPMI-8226 leukemia 99.9% | OVCAR-5 ovarian 102% | OVCAR-4 ovarian 106% | SK-OV-3 ovarian 124% | IGROV1 ovarian 98.4% | OVCAR-3 ovarian 104% | HS 578T breast 99.6% | NCI/ADR-RES ovarian 75.2% | T-47D breast 100% | BT-549 breast 89.1% | MDA-MB-435 melanoma 77.4% | SW-620 colon 103% | MCF7 breast 89.5% | HCT-116 colon 103% | HCC-2998 colon 108% | KM12 colon 92.2%

CCOC(=O)c1cc(C(=O)c2ccc(OC)c(OC)c2)n2ccc(/C=C/c3cc[n+](CC(=O)c4ccc(OC)c(OC)c4)cc3)cc12
inactive: SR leukemia 92.2% | RPMI-8226 leukemia 81.4% | OVCAR-5 ovarian 99.9% | OVCAR-4 ovarian 90.9% | SK-OV-3 ovarian 102% | IGROV1 ovarian 88.6% | OVCAR-3 ovarian 102% | HS 578T breast 102% | NCI/ADR-RES ovarian 98.6% | T-47D breast 89.9% | BT-549 breast 96.6% | MDA-MB-435 melanoma 99.4% | SW-620 colon 96.7% | MCF7 breast 91.1% | HCT-116 colon 89.7% | HCC-2998 colon 98.8% | KM12 colon 100%

CCOc1ccc(/C=N/Nc2cc(C)nc3ccc(Br)cc23)cc1
active: SR leukemia 2.09%
inactive: RPMI-8226 leukemia 71.4% | OVCAR-4 ovarian 91.8% | SK-OV-3 ovarian 90.8% | IGROV1 ovarian 96.2% | OVCAR-3 ovarian 105% | HS 578T breast 101% | NCI/ADR-RES ovarian 81.8% | T-47D breast 89.2% | BT-549 breast 91.3% | MDA-MB-435 melanoma 92.6% | SW-620 colon 55.2% | MCF7 breast 75.8% | HCT-116 colon 36.6% | HCC-2998 colon 100% | KM12 colon 84.6%

Cc1nc(N)nc(N[C@@H](C)c2nc3cccc(NCc4ccc(C(=O)NO)cc4)c3c(=O)n2-c2ccccc2)n1
inactive: SR leukemia 33.3% | RPMI-8226 leukemia 17.2% | OVCAR-5 ovarian 90.5% | OVCAR-4 ovarian 92.2% | SK-OV-3 ovarian 86.7% | IGROV1 ovarian 69.5% | OVCAR-3 ovarian 85.9% | HS 578T breast 72.1% | NCI/ADR-RES ovarian 103% | T-47D breast 22.3% | BT-549 breast 99% | MDA-MB-435 melanoma 64.7% | SW-620 colon 49.5% | MCF7 breast 74.9% | HCT-116 colon 56.3% | HCC-2998 colon 98% | KM12 colon 92.9%

C=C(C)[C@@H]1CC[C@]2(C(=O)N[C@H](CO)Cc3ccccc3)CC[C@]3(C)[C@H](CC[C@@H]4[C@@]5(C)CCCNC(C)(C)[C@@H]5CC[C@]43C)[C@@H]12
active: SR leukemia -56.8% | RPMI-8226 leukemia -49.3% | OVCAR-5 ovarian -93.5% | OVCAR-4 ovarian -80.9% | SK-OV-3 ovarian -96.2% | IGROV1 ovarian -78.8% | OVCAR-3 ovarian -95.9% | NCI/ADR-RES ovarian -67.6% | T-47D breast -58% | BT-549 breast -88.1% | MDA-MB-435 melanoma -93.6% | SW-620 colon -82.3% | MCF7 breast -69.7% | HCC-2998 colon -84.7% | KM12 colon -80.7%

O=C(CSc1nc2sc3c(c2c(=O)n1-c1ccc(Cl)cc1)CCCC3)Nc1nc(-c2cccc(Br)c2)cs1
inactive: SR leukemia 80.6% | RPMI-8226 leukemia 96.4% | OVCAR-5 ovarian 75.7% | OVCAR-4 ovarian 72.9% | SK-OV-3 ovarian 94.2% | IGROV1 ovarian 72.6% | OVCAR-3 ovarian 89% | HS 578T breast 72.6% | NCI/ADR-RES ovarian 80.5% | T-47D breast 76.9% | BT-549 breast 92.1% | MDA-MB-435 melanoma 97.5% | SW-620 colon 78.9% | MCF7 breast 87.4% | HCT-116 colon 81.6% | HCC-2998 colon 107% | KM12 colon 83.8%

COc1ccccc1NS(=O)(=O)c1cccc(C(=O)Nc2ccc(Br)cc2)c1
inactive: SR leukemia 50.4% | RPMI-8226 leukemia 38.4% | OVCAR-5 ovarian 68.9% | OVCAR-4 ovarian 35.3% | SK-OV-3 ovarian 44.1% | IGROV1 ovarian 46.6% | OVCAR-3 ovarian 45.8% | HS 578T breast 73.8% | NCI/ADR-RES ovarian 27.6% | T-47D breast 21.2% | BT-549 breast 37.2% | MDA-MB-435 melanoma 35.3% | SW-620 colon 55.1% | MCF7 breast 32.5% | HCT-116 colon 37.9% | HCC-2998 colon 57.5% | KM12 colon 34.6%

CN(C)c1ccc(Nc2c3ccccc3nc3cc(NC(=O)CCN4CCCC4)ccc23)cc1
active: SR leukemia -19.3% | RPMI-8226 leukemia -35.5% | OVCAR-4 ovarian -17.9% | IGROV1 ovarian 1.29% | OVCAR-3 ovarian -38.6% | MDA-MB-435 melanoma -94.4% | SW-620 colon -33.3% | MCF7 breast -21.8% | HCT-116 colon -56.2% | HCC-2998 colon -83.3%
inactive: OVCAR-5 ovarian 11.5% | SK-OV-3 ovarian 16.6% | HS 578T breast 19.8% | T-47D breast 12.1% | BT-549 breast 23.6%
